From PubChem BioAssay (Tox21)
Active and inactive are the calls of the source. The call rests on the fitted dose curve; in most records, active means well fitted curve in the direction sought with a large enough effect in the repeat runs; inconclusive means weak or mixed curves; inactive means flat fitted curve, though single readings scatter.

Assay: qHTS assay to test for compound auto fluorescence at 535 nm (green) in HEK293 cells (AID 720680)
Settings: green autofluorescence 485/535 nm; series mostly up to 91.3 µM
From the text: U.S. Tox21 Program National Center for Advancing Translational Sciences [NCATS] NIH Chemical Genomics Center [NCGC] U.S. Environmental Protection Agency [EPA] National Institutes of Environmental Health Sciences [NIEHS] National Toxicology Program [NTP] U.S. Food and Drug Administration [FDA] Tox21 Assay Overview: Compound auto fluorescence often interferes with screening of the compound library against various biological targets and signaling pathways. Some of these compounds may have fluorophoric properties. Such properties may interfere with the assay outputs resulting in false positives and/or negatives. To decrease such complications and ensure the compound activities are relevant in terms of biological response, the Tox21 10K compound library was screened for auto fluorescence. From the fluorophores used as reporter signals in our screening assays, the auto fluorescence equivalencies of compounds against three fluorophores have been evaluated: Triamterene, Fluorescein and Rose Bengal sodium for blue, green and red fluorescence, respectively. The fluorescence intensities were measured using Excitation/Emission wavelengths at 405/460nm, 485/535nm and 540/590nm for blue, green and red labels, respectively. This assay includes the green fluorescence data.
Tox21 Assay Protocol Summary: 2,000 HEK293 cells in 5 uL of culture medium containing 10% dialyzed FBS per well were dispensed into black wall/clear bottom 1536-well plates using a Multidrop Combi Dispenser (Thermo Scientific). The assay plates were incubated for 4-5 hr at 37C to allow cell attachment to the well bottom, followed by the transfer of 23 nL compound or DMSO vehicle by a pintool work station (Kalypsys, San Diego, CA). After the assay plates were incubated overnight at 37C and 5% CO2, fluorescence intensities in the assay plates were measured by an Envision (PerkinElmer, Shelton, CT) plate reader using three labels for measuring blue, green and red fluorescence at […] 460, 535 and 590nm respectively.
On the % scale 0 is the no-effect control and ±100 the full control effect.

Structure (SMILES)	outcome	fluorescence, % of fluorescein
CCCCN(CCCC)C(=S)S	inactive	–
CC1CN1 (stereo not given)	inactive	–
C[C@]12C/C(=C/O)C(=O)C[C@@H]1CC[C@@H]1[C@@H]2CC[C@@]2(C)[C@H]1CC[C@]2(C)O	inactive	–
C=CCBr	inactive	–
O.O.O.O.O.O.O.O=S(=O)([O-])[O-].[Co+2]	inactive	–
Clc1c(Cl)c(Cl)c(Cl)c(Cl)c1Cl	–	0.081% [at 3.72 µM] (inactive)
CSC(C)(C)/C=N/O	inactive	–
CC(C)=CCN1CC[C@@]2(C)c3cc(O)ccc3C[C@@H]1[C@@H]2C	inactive	–
CCC(C)c1cccc(C(C)CC)c1O (stereo not given)	inactive	–
CCNc1nc(NC(C)C(C)C)nc(SC)n1 (stereo not given)	inactive	–
CC(Cl)CCl (stereo not given)	inactive	–
CN1C(=O)[C@@H](NC(=O)c2cc3ccccc3[nH]2)N=C(c2ccccc2)c2ccccc21	inactive	–
OCC(Br)CBr (stereo not given)	inactive	–
CCCCC/C=C\C/C=C\C/C=C\C/C=C\CCCC(=O)NCC(=O)O	–	-0.212% [at 3.72 µM] (inactive)
Oc1ccc(Cl)c(Cl)c1	inactive	–
C=CC(=O)[O][Sn]([CH2]CCC)([CH2]CCC)[CH2]CCC	inactive	–
[Cl-].[Cl-].[Cl-].[Yb+3]	inactive	–
CC(C)(C)c1ccc(OP(=O)(Oc2ccccc2)Oc2ccccc2)cc1	inactive	–
CCCCn1cc[n+](C)c1 (tested in a mixture with another compound)	inactive	–
O=C1C[C@@H]2OCC=C3CN4CC[C@]56c7ccccc7N1[C@H]5[C@H]2[C@H]3C[C@H]46	inactive	–

Structure (SMILES)	outcome	fluorescence, % of fluorescein
CCC1(CC)C(=O)N=C(O)NC1=O	inactive	–
c1csc(-c2ccc(-c3cccs3)s2)c1	inactive	–
O=C(NC(=O)c1c(F)cccc1F)Nc1ccc(Oc2ccc(C(F)(F)F)cc2Cl)cc1F	inactive	–
[O-][Cl+3]([O-])([O-])O	inactive	–
Oc1cccc(Cl)c1Cl	inactive	–
CC(Cc1ccc(O)cc1)NCC(O)c1cc(O)cc(O)c1 (stereo not given)	inactive	–
O=S(=O)(O)F	inactive	–
COC(=O)/C=C(\C)OP(=O)(OC)OC	inactive	–
O.O.O.O=C([O-])[C@H]([O-])[C@@H]([O-])C(=O)[O-].O=C([O-])[C@H]([O-])[C@@H]([O-])C(=O)[O-].[K+].[K+].[Sb+3].[Sb+3]	inactive	–
CCC1COC(Cn2cncn2)(c2ccc(Cl)cc2Cl)O1 (stereo not given)	inactive	–
ClC1=C(Cl)[C@]2(Cl)[C@H]3[C@H]([C@@H]4C=C[C@H]3C4)[C@@]1(Cl)C2(Cl)Cl	inactive	–
O=C(O)CCCCCCNC1c2ccccc2CCc2ccccc21	inactive	–
CCOP(=S)(OCC)Oc1cc(C)nc(N(CC)CC)n1	inactive	–
Cc1cc2c3c(c1)C(c1ccccc1)=N[C@@H](NC(=O)c1ccncc1)C(=O)N3CC2	inactive	–
O=[N+]([O-])[O-].[Tl+]	inactive	–
O=C(N[C@H]1N=C(c2ccccc2F)c2cccc3c2N(CC3)C1=O)c1cc2ccccc2[nH]1	inactive	–
ClCBr	inactive	–
FC(F)C(F)(F)OCC(Cn1cncn1)c1ccc(Cl)cc1Cl (stereo not given)	inactive	–
C=C(C)C(=O)[O][Sn]([CH2]CCC)([CH2]CCC)[CH2]CCC	inactive	–
CN1CCc2cc3c(cc2C1O)OCO3 (stereo not given)	inactive	–
